CHX counter – counter-screen for Shiga toxin inhibitors: cycloheximide protein synthesis inhibition. cell reporter, cycloheximide protein synthesis inhibition counterscreen. AID 2314. hit rate 12% among 300,000. max response, %; in the data active means max response mostly above about 13%, no sharp cut-off; inactive means mostly below about 14%; further: read at 38.3 µM for the half of the compounds with a filed dose; 0% is about no effect
TbPYK inhibitor – inhibitors of Trypanosoma brucei pyruvate kinase; Q57TT1; TbPYK enzyme, Kinase-Glo Plus ATP luminescence, 45 min; Potency, µM (doses to about 76.8 µM), for the others: at the top dose activity, negative = inhibition, most hits filed as inhibitors; hit rate 0.12% among 410,000; AID 624173; further: potency means the concentration at half of the fitted maximal effect; on the % scale 0 is the no-effect control and ±100 the full control effect; nearly all actives have a fitted effect of over 50% in size
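Glycolytic pyruvate kinase of T. brucei was incubated with substrate, test compound and 130 uM ADP for 45 minutes at room temperature. Luminescent Kinase-Glo Plus signal was measured after 10 minutes.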
RE007 growth inh – less growth of the S. pombe RE007 Vpr strain; S. pombe RE007 Vpr strain, BacTiter-Glo ATP luminescence, 24 h; Potency, µM (series often up to 92.2 µM), without a hit: at the highest dose activity change, negative = less growth, actives largely listed as inhibitors; hit rate 0.21% among 360,000; AID 651644; active means well fitted falling curve with a large enough effect; inconclusive means small, poorly fitted or top-dose-only effect; inactive means no such curve, though single readings can be large or run the other way; further: potency means the concentration at half of the fitted maximal effect; on the % scale 0 is the no-effect control and ±100 the full control effect; nearly all actives have a fitted effect of over 50% in size
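Fission yeast RE007 carrying one integrated HIV-1 vpr copy, seeded at OD 0.01 in PMG+AL medium with 23 nL pinned compound. Grown 24 h at 30 degrees; viability read by BacTiter-Glo luminescence after 5 min.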
LmPK inhibitor – inhibitors of Leishmania mexicana pyruvate kinase; purified LmPK, Kinase-Glo ATP luminescence, 1 h; hit rate 0.37% among 290,000; Potency, µM (series often up to 57.5 µM), for inactives: at the top dose activity change, negative = inhibition, most hits filed as inhibitors; Q27686; further: potency means the concentration at half of the fitted maximal effect; on the % scale 0 is the no-effect control and ±100 the full control effect
Target sequence (Q27686 whole entry, looked up): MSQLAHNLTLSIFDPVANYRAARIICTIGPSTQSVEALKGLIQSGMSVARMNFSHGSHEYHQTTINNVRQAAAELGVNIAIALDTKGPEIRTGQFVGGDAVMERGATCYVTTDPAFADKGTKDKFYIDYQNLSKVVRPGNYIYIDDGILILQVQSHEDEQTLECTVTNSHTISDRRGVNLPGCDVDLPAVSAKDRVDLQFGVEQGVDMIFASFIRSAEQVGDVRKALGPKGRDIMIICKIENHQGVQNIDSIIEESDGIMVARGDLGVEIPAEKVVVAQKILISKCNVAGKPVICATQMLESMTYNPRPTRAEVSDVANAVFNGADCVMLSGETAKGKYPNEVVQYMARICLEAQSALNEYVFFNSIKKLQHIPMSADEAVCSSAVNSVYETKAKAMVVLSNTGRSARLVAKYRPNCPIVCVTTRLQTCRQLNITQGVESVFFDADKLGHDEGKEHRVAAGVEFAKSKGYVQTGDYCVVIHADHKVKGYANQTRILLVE
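Purified LmPK (0.1 nM) with 0.5 mM PEP and 0.1 mM ADP in imidazole buffer pH 7.2 with MgCl2/KCl, 1 h at room temperature. ATP formed was read by luciferase luminescence and normalized to no-enzyme and uninhibited controls.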
Shiga inhibitor – Shiga toxin inhibition; Vero cells, Shiga toxin protein synthesis inhibition reporter; inhibition, % at 38.7 µM; hit rate 9.2% among 290,000; AID 2315; in the data active means inhibition mostly above about 28%, no sharp cut-off; inactive means mostly below about 43%; further: 0% is about no effect
Giardia FBPA inh – blocks Giardia fructose-bisphosphate aldolase activity | hit rate 0.71% among 290,000 | purified Giardia FBPA | A8B2U2 | Potency, µM (doses to about 59.6 µM), for the others: top-dose activity, negative = inhibition, hits mostly inhibitors; further: potency means the concentration at half of the fitted maximal effect; on the % scale 0 is the no-effect control and ±100 the full control effect; nearly all actives have a fitted effect of over 55% in size
Target sequence (A8B2U2 whole entry, looked up): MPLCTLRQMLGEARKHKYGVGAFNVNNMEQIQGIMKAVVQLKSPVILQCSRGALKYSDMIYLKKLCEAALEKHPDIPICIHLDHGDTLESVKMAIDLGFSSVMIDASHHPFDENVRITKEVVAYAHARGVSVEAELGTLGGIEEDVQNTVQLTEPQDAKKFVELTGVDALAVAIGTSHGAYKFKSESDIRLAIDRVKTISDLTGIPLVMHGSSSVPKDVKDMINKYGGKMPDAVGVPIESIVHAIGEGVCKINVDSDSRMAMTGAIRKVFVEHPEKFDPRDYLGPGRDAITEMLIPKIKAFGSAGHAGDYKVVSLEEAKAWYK
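40 nM FBPA preincubated 10 min at RT with compound (up to 57.5 uM final), then substrate plus GAPDH/TPI/NAD/arsenate coupling and diaphorase/resazurin added. Fluorescence read after 20 min at RT, 525/598 nm.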
* hit, by the source's call; u = inconclusive; x = no result shown; + = active, no number; ! = not confirmed by another sample; [ ] = dose if it differs, or a comment. The sample as a whole holds a higher share of hits than the screen did. Unless noted, the call rests on the fitted dose curve; in most records, active means well fitted curve in the direction sought with a large enough effect; inconclusive means small, poorly fitted or top-dose-only effect, or another doubt; inactive means no such curve, though single readings can be large; an effect the other way counts as inactive or inconclusive.

SMILES | CHX counter | TbPYK inhibitor | RE007 growth inh | LmPK inhibitor | Shiga inhibitor | Giardia FBPA inh
CC(=O)Nc1ccc(S(=O)(=O)N(C)CC(=O)Nc2nc3ccccc3[nH]2)cc1 | x | 5.6% | -11.5% | x | x | x
CN1CCC(NC(=O)Nc2ccc(Br)cc2)CC1 | 0.6 | -1.7% | -2.4% | 2.4% | 28.9 | 0.1%
COc1ccc2nc(N3C(=O)C(O)=C(C(=O)c4ccco4)C3c3ccc(OC)c(OC)c3)sc2c1 (stereo unspecified) | x | -15.9% | -23.9% | x | x | x
c1ccc(OCc2nn3c(-c4ccccn4)nnc3s2)cc1 | 32.5* | 0.7% | 9.0% | -2.7% | 68.1* | 8.5%
Cc1ccc(NC(=O)Nc2ccc(Cl)cn2)cc1 | 39.4* | -2.8% | 1.7% | -2.0% | 43.9* | -0.4%
c1ccc(SCCOCCN2CCOCC2)cc1 | 14.8* | 2.7% | -13.6% | -0.9% | 25.1 | u
Cc1ccc(NC(=O)c2ccc(CSc3nnc(C)s3)cc2)cc1 | 54.7* | -3.6% | 0.8% | 2.4% | 139.7* | 4.7%
Cc1ccc(OC/C(=N\O)C(C)(C)C)c([N+](=O)[O-])c1 | 34.0* | -5.7% | -5.9% | 8.6% | 75.1* | -7.7%
O=C(CSC(=S)N1CCCC1)c1ccccc1 | 48.2* | 1.1% | -2.0% | -15.0% | 67.1* | -1.5%
CCOC(=O)c1sc(NC(=O)c2ccc(Cl)s2)cc1C | 38.7* | 1.2% | -5.7% | 4.7% | 56.0* | 4.5%
COC(=O)/C=C/c1ccc2c(c1)OCO2 | 22.1* | -3.1% | -8.7% | -0.6% | 83.4* | -0.4%
Cc1ccc(C(=O)Nc2ccc(CN3CCS(=O)(=O)CC3)cc2)cc1C | 36.2* | -7.3% | 3.3% | 1.6% | 73.4* | 0.4%
C/C(=N\NC(=S)Nc1ccccc1C)c1cc2ccccc2o1 | 16.9* | -1.0% | -14.2% | -1.0% | 26.2* | 3.1%
Cc1ccc(S(=O)(=O)C=CS(=O)(=O)c2ccc(C)cc2)cc1 | x | u | 1.41µM* | x | x | x
Cc1ccc(CNC(=O)c2nnc(Cc3cccc(F)c3)o2)cc1 | x | -20.3% | x | x | x | x
C/C(=N\NC(=O)c1nn(C)c(C)c1Br)c1ccc(NC(=O)c2ccoc2C)cc1 | 91.0* | 3.3% | -18.8% | -8.2% | 92.9* | 0.6%
COc1ccc(N(CC(=O)N2CCN(c3ccc(F)cc3)CC2)S(=O)(=O)c2c(C)nn(C)c2C)cc1 | x | -6.8% | x | x | x | x
COc1ccc(N2CCN(Cc3nc4c(c(=O)[nH]c(=O)n4C)n3CC(C)C)CC2)cc1 | x | 3.7% | x | x | x | x
Cc1ccccc1NC(=O)C(=O)NC(C)CCc1ccccc1 (stereo unspecified) | 7.1 | -0.7% | 9.6% | -0.6% | -2.3 | -0.3%
Cc1cc(C=C2C(=O)c3ccccc3C2=O)c(C)n1-c1cccc(C(=O)O)c1 | 43.3* | 3.0% | 1.8% | 11.9% | 103.9* | u
Clc1ccc(-c2nnc(-c3ccco3)o2)cc1 | 42.2* | 1.0% | u | -13.0% | 91.2* | 1.1%
CCC(c1nnnn1-c1c(C)cccc1C)N1CCN(CCN2CCOCC2)CC1 (stereo unspecified) | x | 0.7% | 1.6% | x | x | x
COc1cc(NC(=S)NCCc2ccccc2)c(OC)cc1NC(=O)CC(C)C | -1.7 | -17.2% | -2.3% | 12.8% | -17.4 | -11.8%
CCSc1ccc(-c2cccc([N+](=O)[O-])c2)nn1 | 52.7* | -2.2% | 1.4% | 15.3%[11.5 µM] | + | 8.4%
Cc1ccc(/C=C2\Sc3ccccc3C2=O)s1 | 13.5* | -3.0% | -13.5% | 11.2µM* | 33.7* | -1.7%
SMILES | CHX counter | TbPYK inhibitor | RE007 growth inh | LmPK inhibitor | Shiga inhibitor | Giardia FBPA inh
CCCc1nc2ccccc2c(=O)n1-c1ccc(O)cc1 | -4.5 | -0.4% | -12.1% | -3.0% | 20.6 | 6.4%
CCN1CCN(c2nc(C)nc3c2sc(=S)n3C)CC1 | -2.9 | u | -4.7% | -3.9% | -7.1 | 17.7µM*
COC(=O)CCCOc1ccc(Cl)cc1Cl | x | x | x | x | x | -4.1%
O=C(NNC(=S)NC(=O)c1ccco1)c1ccc(NC(=O)c2ccccc2)cc1 | -8.1 | 2.2% | -6.6% | 11.4%[11.5 µM] | -9.4 | 26.1%
N#Cc1cnc(SCC(=O)c2ccccc2)nc1N | 11.0 | -8.3% | 1.7% | 6.5% | 18.0 | -3.7%
COC(=O)c1cccc(NC(=O)c2cnccn2)c1 | -0.6 | 0.5% | -1.9% | -5.8% | -3.4 | -2.3%
Cc1ccc(C(O)(C(=O)NNc2ccc3ccccc3n2)c2ccc(C)cc2)cc1 | 13.0*! | -5.2% | 4.8% | 3.5% | -3.4 | 16.6%
NCCC[C@@H](CC(=O)N[C@@H]1CCCC[C@H]1C(=O)N[C@H](CC(=O)N[C@@H](CCC(=O)O)CC(=O)O)Cc1c[nH]c2ccccc12)NC(=O)C[C@H](Cc1c[nH]c2ccccc12)NC(=O)[C@@H]1CNCC[C@H]1N | x | x | x | x | x | -20.1%
CC(=O)Nc1ccc(-n2c(C)ccc2-c2ccccc2)cc1 | -4.3 | -3.6% | -11.7% | 1.2% | -4.6 | 2.2%
N#C/C(=N/Nc1ccccc1[N+](=O)[O-])C(N)=S | 5.2 | -10.4% | 0.7% | 1.2% | 28.2 | -24.1%
COc1cccc(NC(=O)N2CCCCCC2)c1 | 74.4* | 0.3% | 0.6% | -1.9% | 46.2* | -4.0%
CN[C@H]1C[C@H]2c3cc(-c4ccccc4)ccc3CCN2C(=O)[C@H]1[C@H](C)O | x | 1.9% | -11.5% | x | x | x
Cc1ccc(Nc2nnc(SCC(=O)Nc3ccc(S(=O)(=O)N4CCOCC4)cc3)s2)cc1 | 49.0* | -4.6% | 4.1% | -0.3% | 110.9* | -6.2%
O=C1c2ccccc2C(=O)N1CCC#Cc1ccc2cc(CCO)oc(=O)c2c1 | x | -1.5% | 9.0% | x | x | x
O=C(Nc1ncc(Cc2cccc(C(F)(F)F)c2)s1)c1ccc(-c2cccc([N+](=O)[O-])c2)o1 | -1.1 | 1.9% | -4.7% | 3.2% | -20.3 | 7.0%
O=C(CCc1ccccc1)Nc1ccc2ccccc2n1 | 46.7* | -1.4% | -6.3% | -0.5% | 103.8* | -1.7%
O=C(CCOc1ccccc1)N(Cc1cccnc1)c1nc2c(F)cc(F)cc2s1 | x | 3.9% | x | x | x | x
Cn1cccc1C(=O)N1CCC2(CC1)CN(C(c1ccccc1)c1ccccc1)C2 | x | -6.2% | x | x | x | 11.2%
COC(=O)c1ccc(-n2c(/C=C/c3cc(OC)c(OC)c(OC)c3)nc3cc(Cl)ccc3c2=O)cc1 | x | -8.8% | x | x | x | x
COc1ccc(NC2CCCN(C(=O)c3csc(C(C)C)n3)C2)cc1 (stereo unspecified) | -1.5 | -10.2% | -9.2% | 4.7% | -12.9 | -9.0%
COC(=O)c1ccc(NC(=O)N2CCC(CN3CCc4ccccc4C3)CC2)cc1 | x | 4.3% | x | x | x | x
Cc1ccc(NC(=O)c2ccc(CSc3ccccn3)cc2)cc1 | 30.5* | -7.3% | 32.7% | -3.7% | 81.9* | -9.2%
O=C1CSC(=S)N1/N=C/c1ccc(O)c(O)c1O | 2.4 | u | -16.2% | -21.4% | 14.9 | 7.92µM*
